From PubChem BioAssay come the findings set out here.

Test [1] is described as follows: resazurin metabolic signal in HepG2 cells – cell-based, resazurin fluorescence, 24 h, PK04 Diversity Set, profiling panel (AID 1172). Note: test concentration not given here. The settings on record: HepG2 viability, higher = more signal. On the technique in general: Alamar Blue is a resazurin reagent that responds to reducing activity.
A short description of test [2]: budding yeast growth changes without added modifier – OD600, strain BY4716, 24 h, basal condition, primary screen (AID 1173). The settings on record: S. cerevisiae BY4716 growth, OD600, 24 h; higher = more signal, called active from +8 up or from −8 down.
Test [3] can be described thus: viability profiling in MM1S myeloma cells – cell-based, resazurin fluorescence, basal, 24 h, PK04 Diversity Set, profiling panel (AID 1174).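 Note: MM1S multiple myeloma cell line; test concentration not given here.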 The following applies: higher = more signal, called active from +8 up or from −8 down.
Test [4] has as its target Dihydroorotate dehydrogenase (quinone), mitochondrial (Plasmodium falciparum (isolate 3D7)) (UniProt Q08210). Briefly: inhibition of P. falciparum DHODH – biochemical, C-terminal His tag, absorbance 600 nm, primary screen (AID 1175).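 Note: recombinant parasite enzyme with a five histidine tag at its C terminus; test concentration not given here.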 The settings on record: PfDHODH enzyme, DCIP absorbance 600 nm; higher = more signal, called active from +8 up or from −8 down.
The nature of test [5]: inhibition of PAO1 biofilm formation – strain PAO1, LB-PBS medium, absorbance 600 nm, primary screen (AID 1176). Note: test concentration not given here. The settings on record: P. aeruginosa PAO1 growth/biofilm, A600, 12 h; higher = more signal.
The nature of test [6]: growth modulation of vineyard yeast isolate – strain RM11-1a, OD600, basal, 24 h, primary screen (AID 1177).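 Note: cultures grown under basal conditions with no added stressor; test concentration not given here.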 The settings on record: S. cerevisiae RM11-1a growth, OD600, 24 h; higher = more signal, called active from +8 up or from −8 down.
The nature of test [7]: growth of efflux-deficient E. coli DRC39 – strain DRC39, OD650, 24 h, E. coli filamentation inducers, primary screen (AID 1178).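 Note: growth measured as culture turbidity by optical density at 650 nm; test concentration not given here.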 The settings on record: E. coli DRC39 acrAB, higher = more signal, called active from +8 up or from −8 down.
Test [8] in a line: growth of efflux-deficient E. coli DRC39 – strain DRC39, OD650, 48 h, E. coli filamentation inducers, primary screen (AID 1179).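 Note: screen aims at cell division blockers that make cells filament.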 The settings on record: E. coli DRC39 delta-acrAB growth, higher = more signal, called active from +8 up or from −8 down.
A short description of test [9]: viability profiling in RPMI8226 myeloma cells – cell-based, resazurin fluorescence, basal, 24 h, PK04 Diversity Set, profiling panel (AID 1180).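 Note: RPMI8826 multiple myeloma cell line at 5000 cells per well; test concentration not given here.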 The following applies: higher = more signal.
In test [10] the target is E3 ubiquitin-protein ligase XIAP (Homo sapiens) (UniProt P98170). The experiment in a line: small molecules binding XIAP protein – biophysical, small-molecule microarray, fluorescence 635 nm, primary screen (AID 1181).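 Note: score merges 667 nm emission and signal to noise over triplicate slides.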 The following applies: higher = more signal.
Sequence of E3 ubiquitin-protein ligase XIAP (Homo sapiens) (P98170 whole entry, looked up): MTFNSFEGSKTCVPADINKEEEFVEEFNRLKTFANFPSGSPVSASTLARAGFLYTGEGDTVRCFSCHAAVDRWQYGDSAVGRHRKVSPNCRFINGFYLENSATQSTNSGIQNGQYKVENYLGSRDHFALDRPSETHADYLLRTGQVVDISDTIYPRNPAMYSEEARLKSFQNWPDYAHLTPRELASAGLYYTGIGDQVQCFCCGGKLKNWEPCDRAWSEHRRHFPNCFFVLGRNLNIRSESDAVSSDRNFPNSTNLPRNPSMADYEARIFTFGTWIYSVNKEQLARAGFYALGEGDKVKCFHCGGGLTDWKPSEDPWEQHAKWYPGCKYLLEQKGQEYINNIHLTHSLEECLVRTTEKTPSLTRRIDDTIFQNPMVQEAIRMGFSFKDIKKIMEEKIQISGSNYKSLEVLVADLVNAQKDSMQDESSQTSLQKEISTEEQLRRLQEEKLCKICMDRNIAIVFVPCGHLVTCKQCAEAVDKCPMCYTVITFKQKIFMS

Calls of active or inactive are those of the source. Unless noted, the rule behind the calls is not given here.

Sequence of Dihydroorotate dehydrogenase (quinone), mitochondrial (Plasmodium falciparum (isolate 3D7)) (Q08210 whole entry, looked up): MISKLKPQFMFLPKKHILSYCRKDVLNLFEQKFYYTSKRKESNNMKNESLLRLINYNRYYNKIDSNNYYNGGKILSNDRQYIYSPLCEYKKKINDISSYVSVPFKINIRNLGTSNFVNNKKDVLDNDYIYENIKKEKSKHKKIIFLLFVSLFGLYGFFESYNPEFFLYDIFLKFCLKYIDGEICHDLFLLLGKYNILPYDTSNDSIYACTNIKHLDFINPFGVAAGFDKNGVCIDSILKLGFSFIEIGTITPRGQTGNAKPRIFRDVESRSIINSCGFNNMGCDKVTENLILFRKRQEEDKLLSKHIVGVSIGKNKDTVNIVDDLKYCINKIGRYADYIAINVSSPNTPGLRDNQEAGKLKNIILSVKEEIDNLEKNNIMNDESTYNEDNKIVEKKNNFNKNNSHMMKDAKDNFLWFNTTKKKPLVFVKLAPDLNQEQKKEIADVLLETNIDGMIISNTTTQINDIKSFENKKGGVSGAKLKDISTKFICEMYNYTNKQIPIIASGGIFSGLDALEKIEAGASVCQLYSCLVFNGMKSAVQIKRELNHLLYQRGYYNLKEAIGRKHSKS

For the compound `OCc1ccc(-c2cc[n+](Cc3cccc(OC(F)(F)F)c3)cc2)cc1`, the z-score was -0.0785 in [1]; -0.615 (inactive) in test [2]; -0.297 (inactive) in [3]; 0.282 (inactive) in test [5]; -0.327 (inactive) in test [6]; 0.188 (inactive) in test [7]. In addition, the z-score in [8] is 0.147 (inactive); in test [9], -0.784. The values for the composite z-score in test [4] and in test [10] were -5.09 (inactive) and 0.222, respectively.
Turning to `COc1ccc([Si](C)(C)[C@@H]2[C@@H](CC(=O)N3Cc4ccccc4C[C@H]3CO)O[C@]3(C(=O)N(Cc4cccc(N5CCCCC5=O)c4)c4ccccc43)[C@H]2C)cc1`, the z-score was -1.16 in test [1]; 0.0062 (inactive) in test [2]; -3.09 (inactive) in [3]; 0.331 (inactive) in test [5]; 1.98 (inactive) in [6]; -0.453 (inactive) in test [7]. Also, the z-score in [8] was -0.878 (inactive); in test [9], -2.15. Also, the values for the composite z-score in test [4] and in [10] were -1.02 (inactive) and -0.148, respectively.
In the case of `COCCOC(=O)N1C(=O)[C@@]2(c3cc(C#Cc4ccc(OC)cc4)ccc31)[C@H](C(=O)N1CCc3cc(OC)c(OC)cc3C1)[C@H]1C(=O)O[C@H](c3ccccc3)[C@H](c3ccccc3)N1[C@@H]2c1ccc(OCCO)cc1`, the z-score in test [1] was -0.562; in test [2], 1.39 (inactive); in test [3] it was -0.12 (inactive); in [5], 1.27 (inactive); in test [6], 2.92 (inactive); in [7] it was -0.997 (inactive). Besides, the results for the z-score in [8] and in test [9] were -1.19 (inactive) and 0.54, respectively. The composite z-score in [4] was -0.0739 (inactive); in test [10], 0.365.
On to `CCCCC(O)C1C=CC2C(=O)N(Cc3ccccc3)C(=O)C2N1n1cnnc1` (stereo not given), for which the z-score was -1.23 in [1]; 0.0393 (inactive) in [2]; -0.748 (inactive) in test [3]; 0.148 (inactive) in test [5]; -0.601 (inactive) in test [6]; -0.395 (inactive) in [7]. For the same compound, the results for the z-score in test [8] and in [9] were -0.436 (inactive) and -0.409, respectively. Also, the composite z-score in [4] is 0.504 (inactive); in test [10] it was 0.0937.
As for `C=CC[C@@]1(C(=O)NCC(O)CO)N=C(c2ccc(OCCCO)cc2)O[C@@H]1c1ccccc1` (stereo not given in full), the z-score in test [1] is 0.483; in test [2], -2.05 (inactive); in test [3] it was 0.552 (inactive); in test [5], -0.223 (inactive); in test [6], -0.108 (inactive); in test [7] it was 2.08 (inactive). Also, the z-score in test [8] is 0.196 (inactive); in [9], 0.934. Besides, the composite z-score in test [4] was 0.358 (inactive); in test [10], -0.0374.
As to `COc1ccc([Si](C)(C)[C@@H]2[C@@H](CCO)O[C@]3(C(=O)N(Cc4ccc(N5C(=O)c6ccccc6Oc6ccccc65)cc4)c4ccccc43)[C@H]2C)cc1`, the z-score was 0.0213 in test [1]; 2.15 (inactive) in [2]; -0.848 (inactive) in [3]; 2.88 (inactive) in test [5]; 4.38 (inactive) in [6]; 0.365 (inactive) in [7]. Further, the figures for the z-score in [8] and in test [9] were -0.275 (inactive) and -3.07, respectively. In addition, the composite z-score in [4] is -0.343 (inactive); in [10] it was -0.203.
`O=C1O[C@@H](c2ccccc2)[C@@H](c2ccccc2)N2[C@@H](c3ccc(O)cc3)[C@]3(C(=O)Nc4ccc(C#CC5(O)CCCCCC5)cc43)[C@@H](C(=O)N3CCN(c4ncccn4)CC3)[C@H]12`: the z-score is 1.63 in test [1]; -0.271 (inactive) in test [2]; 0.0176 (inactive) in test [3]; -0.641 (inactive) in [5]; 0.642 (inactive) in test [6]; 0.614 (inactive) in [7]. The z-score in test [8] was 0.11 (inactive); in [9] it was 1.1. In addition, the results for the composite z-score in [4] and in test [10] were -1.08 (inactive) and -0.127, respectively.
In the case of `Cc1ccccc1C(O)C1C=CC2C(=O)N(C)C(=O)C2N1Nc1ccc([N+](=O)[O-])cc1[N+](=O)[O-]` (stereo not given), the z-score in test [1] is -0.138; in test [2], 1.09 (inactive); in test [3], -0.729 (inactive); in [5], 0.186 (inactive); in test [6], 0.446 (inactive); in [7], -0.456 (inactive). Besides, the figures for the z-score in test [8] and in test [9] were -0.401 (inactive) and -0.963, respectively. Moreover, the composite z-score was -0.286 (inactive) in [4] and -0.0172 in test [10].
Consider `O=C1OCCC=C[C@H]2OC34C=CCN(Cn5nnc6ccccc65)C(=O)[C@H]3N(CCCCCO)C(=O)[C@@H]4C12` (stereo not given in full), for which the z-score in test [1] was -0.444; in test [2] it was 0.994 (inactive); in test [3], 0.241 (inactive); in test [5] it was -0.0432 (inactive); in test [6] it was 0.137 (inactive); in test [7] it was 0.672 (inactive). Moreover, the z-score in test [8] was 0.774 (inactive); in [9] it was 0.618. Moreover, the composite z-score in test [4] was -0.951 (inactive); in test [10], -0.0943.
In the case of `CN(C)C(=O)[C@@]1(CCC(=O)OC(C)(C)C)N=C(c2ccc(OCCCO)cc2)O[C@H]1c1ccccc1N=[N+]=[N-]`, the z-score in test [1] is 0.506; in [2] it was 0.314 (inactive); in test [3] it was -1.36 (inactive); in [5], 1.35 (inactive); in test [6] it was 1.98 (inactive); in [7], 0.306 (inactive). The z-score was -0.264 (inactive) in test [8] and -0.839 in [9]. Also, the composite z-score in test [4] was 0.645 (inactive); in test [10], 0.0428.
Consider `C=CCOC(=O)[C@H]1[C@@H]2C(=O)O[C@@H](c3ccccc3)[C@@H](c3ccccc3)N2[C@@H](c2ccc(OCCOC(=O)[C@H]3C[C@H]4C(=O)N[C@@H](CCCCN(C)C)C(=O)N4[C@H]3c3ccc(O)cc3)cc2)[C@]12C(=O)Nc1ccccc12`, for which the z-score was 0.569 in [1]; -2.35 (inactive) in test [2]; 0.95 (inactive) in test [3]; -0.723 (inactive) in test [5]; 0.719 (inactive) in test [6]; 0.172 (inactive) in test [7]. Besides, the values for the z-score in test [8] and in test [9] were -0.739 (inactive) and 0.828, respectively. The composite z-score in test [4] was 0.279 (inactive); in test [10] it was 0.0425.
Regarding `[N-]=[N+]=NCc1ccccc1C[C@]1(C(=O)NCCN2CCOCC2)N=C(c2ccc(OCCCO)cc2)O[C@H]1c1ccccc1`, the z-score in test [1] is 0.383; in test [2], -2 (inactive); in [3], -0.0784 (inactive); in [5] it was 0.193 (inactive); in [6] it was -0.65 (inactive); in test [7], 1.24 (inactive). Moreover, the z-score in test [8] is 0.535 (inactive); in test [9] it was 0.166. The composite z-score in test [4] was -0.603 (inactive); in [10], 0.131.
